Assay results: PubChem BioAssay (NCATS)
Results filed as inconclusive are left out. A call without a number means that no potency is given here. Active and inactive are the calls of the source. Unless noted, calls follow the shape of the dose curve; as a rule, active = well fitted curve in the direction sought with a large enough effect; inconclusive = small, poorly fitted or top-dose-only effect, or another doubt; inactive = no such curve, though single readings can be large; an effect the other way counts as inactive or inconclusive.

Tests used:
[1] = Cytometry Cell-Based qHTS for Inhibitors of the mTORC1 Signaling Pathway in MEF cells (AID 2668);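 also: Tsc2-/- p53-/- mouse embryonic fibroblasts stably re-expressing wild-type Tsc2; percent cells positive for phospho-rpS6 Ser235/236 relative to propidium iodide stain; series mostly up to about 38 µM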
How it was run: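 Phospho-rpS6 (Ser235/236) immunofluorescence over PI signal, scored as % positive cells using thresholds from 7.5 nM rapamycin and DMSO wells, after 24 h compound exposure of WT-Tsc2-rescued Tsc2-/-, p53-/- MEFs. PI cell count recorded for viability.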

[2] = target: Ubiquitin carboxyl-terminal hydrolase 2 (Homo sapiens) (UniProt O75604); test: qHTS Validation Assay for Inhibitors of Ubiquitin-specific Protease USP2a Using CHOP2 as the Reporter (AID 463106)
How it was run: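 USP2 core (10 nM final) was preincubated with compound 30 min at RT in pH 8.0 Tris/CaCl2/beta-ME/CHAPS buffer. Ub-CHOP2 and reporter substrate (25 nM final each) were then added, with fluorescence (Ex 485/Em 531) read after 60 min. Data were normalized to NEM full inhibition and fitted to concentration-response curves.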

[3] = target: DNA polymerase III PolC-type (Bacillus subtilis (strain 168)) (UniProt P13267); test: qHTS Validation Assay for the Inhibitors of DNA Replication in Gram-Positive Bacteria (AID 485295); also: potency is read from the fitted curve at half-maximal effect
How it was run: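 Double-stranded DNA product detected by PicoGreen fluorescence after EDTA quench. Compound incubated with B. subtilis holoenzyme (PolC, beta subunit, SSB, primase) before substrate addition; primed replication of M13Gori with dNTPs and NTPs at room temperature; DMSO defines 0% inhibition.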

[4] = target: Tumor susceptibility gene 101 protein (Homo sapiens) (UniProt Q99816); test: qHTS Validation Assay for Iinhibitors of HIV-1 Budding by Blocking the Interaction of PTAP/TSG101 (AID 485342; calls by dose curve)
How it was run: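 Fluorescence polarization of 50 nM FITC-PTAP peptide bound to 10 uM Tsg101 binding domain was read after 20 min room-temperature incubation with compounds, in 10 mM HEPES pH 7.5, 0.15 M NaCl, 0.01% Tween 20.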

[5] = target: Beta-2 adrenergic receptor (Homo sapiens) (UniProt P07550); test: qHTS validation assay of beta-arrestin-biased ligands of beta2-adrenergic receptor (AID 485366)
How it was run: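 Values derive from curve-fitted %Activity of a luminescent beta-arrestin recruitment reporter; compounds tested up to 46 microM on Tango cells for 18 hr at 37 degrees C, 5% CO2.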

[6] = target: ATP-dependent 6-phosphofructokinase (Trypanosoma brucei brucei) (UniProt O15648); test: qHTS Validation Assay to Find Inhibitors of T. brucei phosphofructokinase (AID 485368); conditions: outcome: dose series up to 57.5 µM
How it was run: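 Enzyme reaction in triethanolamine buffer pH 8.0 with 5 mM MgCl2, 0.01% Tween20 and 0.1% BSA; PFK 1.25 nM, F6P 0.5 mM, ATP 0.1 mM, 45 min RT. ADP quantified by ADP-Glo.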

[7] = Quantitative high throughput screen for delayed death inhibitors of the malarial parasite plastid, 96 hour incubation (AID 488745); also: nearly all actives have a fitted effect of over 70% in size; also: potency is read from the fitted curve at half-maximal effect
How it was run: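 Luciferase-expressing P. falciparum in erythrocytes (2% hematocrit, 0.1% parasitemia) incubated with compound for 96 h at 37 C, 5% CO2, in RPMI 1640 with 0.5% Albumax. Growth inhibition read as decreased luminescence.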

[8] = qHTS Validation Assay to Find Inhibitors of Chronic Active B-Cell Receptor Signaling (AID 485345; active = well fitted curve in the direction sought with a large enough effect in the main read-out, with a control signal flat, not every such curve was filed as active)
How it was run: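 TMD8 ABC-DLBCL cells stably carrying doxycycline-inducible IkappaBalpha–green luciferase fusion plus unfused red luciferase; compounds 46 uM to 3 nM, 4 h at 37C with doxycycline. Corrected green/red luminescence ratio normalized to 10 uM MG-132 and basal cell wells; curves fitted.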

[9] = Validation screen for small molecules that induce DNA re-replication in MCF 10A normal breast cells (AID 463097); also: nearly all actives have a fitted effect of over 60% in size; also: potency is read from the fitted curve at half-maximal effect
How it was run: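 Read-out is Hoechst total nuclear intensity by fluorescence scanning imager, flagging increased high-DNA-content nuclei. Compounds were incubated with MCF 10A cells for 48 hr (37 C, 5% CO2) before 40 min staining.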

[10] = Quantitative high throughput screen for delayed death inhibitors of the malarial parasite plastid, 48 hour incubation (AID 488752); also: nearly all actives have a fitted effect of over 65% in size; also: potency is read from the fitted curve at half-maximal effect
How it was run: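 Erythrocytes infected with firefly luciferase-expressing P. falciparum (2% hematocrit, 0.1% parasitemia) cultured with compound for 48 h at 37 C, 5% CO2, in RPMI 1640/0.5% Albumax. Growth inhibition read as loss of luminescence.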

Beta-2 adrenergic receptor (Homo sapiens), sequence (P07550 whole entry, looked up): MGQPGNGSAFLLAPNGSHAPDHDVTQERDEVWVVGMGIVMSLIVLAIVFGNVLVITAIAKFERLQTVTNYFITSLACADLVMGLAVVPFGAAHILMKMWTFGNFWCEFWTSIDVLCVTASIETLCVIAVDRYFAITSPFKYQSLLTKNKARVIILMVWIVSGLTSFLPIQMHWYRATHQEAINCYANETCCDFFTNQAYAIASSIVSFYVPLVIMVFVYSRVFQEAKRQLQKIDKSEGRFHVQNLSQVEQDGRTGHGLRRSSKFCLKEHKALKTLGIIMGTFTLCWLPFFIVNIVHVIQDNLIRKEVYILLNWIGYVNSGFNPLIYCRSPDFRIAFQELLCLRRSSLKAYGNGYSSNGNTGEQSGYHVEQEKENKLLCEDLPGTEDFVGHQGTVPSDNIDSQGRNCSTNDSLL
Tumor susceptibility gene 101 protein (Homo sapiens), sequence (Q99816 whole entry, looked up, the tested form may be a part): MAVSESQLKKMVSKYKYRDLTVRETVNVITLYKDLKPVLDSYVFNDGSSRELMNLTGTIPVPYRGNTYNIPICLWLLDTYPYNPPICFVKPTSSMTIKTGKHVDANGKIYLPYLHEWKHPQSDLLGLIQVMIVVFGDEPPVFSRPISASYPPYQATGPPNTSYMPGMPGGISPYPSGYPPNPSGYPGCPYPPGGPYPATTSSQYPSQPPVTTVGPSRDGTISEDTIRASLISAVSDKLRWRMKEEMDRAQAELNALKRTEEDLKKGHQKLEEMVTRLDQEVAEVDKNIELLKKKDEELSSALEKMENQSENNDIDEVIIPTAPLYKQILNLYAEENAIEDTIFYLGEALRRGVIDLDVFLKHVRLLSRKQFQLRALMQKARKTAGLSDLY
DNA polymerase III PolC-type (Bacillus subtilis (strain 168)), sequence (P13267 whole entry, looked up): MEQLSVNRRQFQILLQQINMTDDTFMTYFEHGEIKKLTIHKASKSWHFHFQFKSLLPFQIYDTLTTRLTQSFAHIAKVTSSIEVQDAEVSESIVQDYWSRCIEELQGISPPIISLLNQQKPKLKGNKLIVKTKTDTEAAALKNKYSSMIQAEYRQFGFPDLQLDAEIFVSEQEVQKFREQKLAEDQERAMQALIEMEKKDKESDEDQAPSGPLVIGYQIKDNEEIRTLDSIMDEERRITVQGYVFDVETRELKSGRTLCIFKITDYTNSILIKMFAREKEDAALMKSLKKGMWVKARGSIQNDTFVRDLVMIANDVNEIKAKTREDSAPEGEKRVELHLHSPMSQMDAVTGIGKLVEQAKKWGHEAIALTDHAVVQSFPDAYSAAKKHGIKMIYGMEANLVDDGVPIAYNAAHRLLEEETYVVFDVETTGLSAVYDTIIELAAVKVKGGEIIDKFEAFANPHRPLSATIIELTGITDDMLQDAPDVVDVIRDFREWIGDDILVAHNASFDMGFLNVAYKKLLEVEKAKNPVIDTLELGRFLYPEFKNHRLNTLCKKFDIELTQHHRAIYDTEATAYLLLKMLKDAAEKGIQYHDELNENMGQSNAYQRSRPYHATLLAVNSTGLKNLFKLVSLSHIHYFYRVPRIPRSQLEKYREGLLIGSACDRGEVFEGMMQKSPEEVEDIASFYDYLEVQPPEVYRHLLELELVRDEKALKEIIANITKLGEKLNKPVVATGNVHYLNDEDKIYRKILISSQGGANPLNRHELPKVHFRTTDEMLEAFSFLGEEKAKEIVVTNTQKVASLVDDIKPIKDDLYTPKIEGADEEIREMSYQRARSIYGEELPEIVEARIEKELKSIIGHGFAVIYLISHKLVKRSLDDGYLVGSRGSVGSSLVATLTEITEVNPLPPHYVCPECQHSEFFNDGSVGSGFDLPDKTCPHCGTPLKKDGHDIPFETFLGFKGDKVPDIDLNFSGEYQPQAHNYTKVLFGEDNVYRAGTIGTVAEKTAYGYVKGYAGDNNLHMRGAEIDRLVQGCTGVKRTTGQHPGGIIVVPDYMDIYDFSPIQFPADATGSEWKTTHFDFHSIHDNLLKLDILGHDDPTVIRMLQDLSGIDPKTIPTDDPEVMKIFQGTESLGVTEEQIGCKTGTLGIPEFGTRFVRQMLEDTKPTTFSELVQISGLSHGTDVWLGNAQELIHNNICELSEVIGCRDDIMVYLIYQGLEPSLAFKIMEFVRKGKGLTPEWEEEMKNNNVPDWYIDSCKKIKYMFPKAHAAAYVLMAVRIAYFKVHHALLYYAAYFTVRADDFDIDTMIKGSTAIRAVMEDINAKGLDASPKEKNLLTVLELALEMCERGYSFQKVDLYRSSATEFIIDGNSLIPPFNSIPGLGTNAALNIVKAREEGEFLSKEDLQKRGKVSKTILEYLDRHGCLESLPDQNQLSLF
Ubiquitin carboxyl-terminal hydrolase 2 (Homo sapiens), sequence (O75604 whole entry, looked up): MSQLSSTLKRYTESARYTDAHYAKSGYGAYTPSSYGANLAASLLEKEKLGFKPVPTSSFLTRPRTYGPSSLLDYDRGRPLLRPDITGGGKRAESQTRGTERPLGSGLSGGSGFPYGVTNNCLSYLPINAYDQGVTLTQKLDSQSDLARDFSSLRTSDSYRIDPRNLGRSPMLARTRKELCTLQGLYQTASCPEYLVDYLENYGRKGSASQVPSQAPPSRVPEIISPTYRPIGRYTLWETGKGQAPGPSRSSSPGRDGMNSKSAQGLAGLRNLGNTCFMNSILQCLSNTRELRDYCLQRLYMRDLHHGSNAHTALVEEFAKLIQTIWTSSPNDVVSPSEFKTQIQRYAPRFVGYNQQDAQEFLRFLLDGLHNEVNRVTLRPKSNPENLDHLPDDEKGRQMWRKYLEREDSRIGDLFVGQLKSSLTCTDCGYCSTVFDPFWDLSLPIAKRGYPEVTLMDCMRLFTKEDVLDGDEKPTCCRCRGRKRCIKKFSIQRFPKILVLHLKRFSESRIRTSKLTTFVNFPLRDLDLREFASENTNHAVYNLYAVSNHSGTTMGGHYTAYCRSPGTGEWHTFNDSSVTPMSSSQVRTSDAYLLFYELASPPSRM
ATP-dependent 6-phosphofructokinase (Trypanosoma brucei brucei), sequence (O15648 whole entry, looked up): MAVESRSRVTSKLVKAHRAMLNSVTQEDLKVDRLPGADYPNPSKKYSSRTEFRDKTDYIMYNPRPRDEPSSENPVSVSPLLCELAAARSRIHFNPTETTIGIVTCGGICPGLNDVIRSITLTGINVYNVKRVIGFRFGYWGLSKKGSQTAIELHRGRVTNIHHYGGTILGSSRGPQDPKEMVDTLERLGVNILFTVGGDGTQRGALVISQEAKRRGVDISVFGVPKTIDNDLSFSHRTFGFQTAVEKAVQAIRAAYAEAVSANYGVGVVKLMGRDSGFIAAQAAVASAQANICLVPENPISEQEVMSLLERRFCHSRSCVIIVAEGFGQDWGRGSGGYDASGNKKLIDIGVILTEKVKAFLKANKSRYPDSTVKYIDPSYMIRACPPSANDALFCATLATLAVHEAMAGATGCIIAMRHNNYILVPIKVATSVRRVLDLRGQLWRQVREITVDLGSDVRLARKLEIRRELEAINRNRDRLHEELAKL

SMILES | outcome [1] | outcome [2] | Potency [3] | outcome [4] | outcome [5] | outcome [6] | Potency [7] | outcome [8] | Potency [9] | Potency [10]
Cn1cnc([N+](=O)[O-])c1Sc1ncnc2nc[nH]c12 | inactive | inactive | inactive | inactive | inactive | inactive | inactive | – | – | –
O=C(Nc1nc2ccccc2n1CCN1CCOCC1)c1cccc([N+](=O)[O-])c1 | – | inactive | inactive | inactive | inactive | – | – | inactive | – | –
Cc1oncc1C(=O)Nc1ccc(C(F)(F)F)cc1 | inactive | inactive | inactive | inactive | inactive | inactive | – | – | – | –
Nc1ncnc2nc(-c3ccc(N4CCOCC4)nc3)cc(-c3cccc(Br)c3)c12 | inactive | inactive | inactive | inactive | inactive | inactive | – | – | – | –
CC(C)C[C@H](NC(=O)[C@@H](O)[C@H](N)Cc1ccccc1)C(=O)O | inactive | inactive | inactive | inactive | – | – | 0.37 µM (active) | inactive | inactive | 1.04 µM (active)
NCCc1ccc(O)c(O)c1 | – | inactive | inactive | inactive | inactive | – | inactive | inactive | inactive | inactive
Cc1cnc(NC(=O)C2=C(O)c3ccccc3S(=O)(=O)N2C)s1 | inactive | – | inactive | inactive | inactive | – | inactive | – | inactive | inactive
O=C(O)COCCN1CCN(C(c2ccccc2)c2ccc(Cl)cc2)CC1 (stereo not drawn) | inactive | inactive | – | inactive | inactive | – | – | inactive | – | –
NC(N)=NC(=O)c1nc(Cl)c(N)nc1N | inactive | inactive | inactive | inactive | inactive | inactive | – | – | inactive | –
CC(C)(Sc1ccc(CCN(CCCCC2CCCCC2)C(=O)NC2CCCCC2)cc1)C(=O)O | inactive | – | 26.7 µM (active) | inactive | inactive | – | inactive | – | 12.6 µM (active) | inactive
OC(CCN1CCCCC1)(c1ccccc1)C1CC2C=CC1C2 (stereo not drawn) | inactive | inactive | inactive | inactive | inactive | inactive | – | inactive | – | –
Cc1cc2c(C(C)C)c(O)c(O)c(C=O)c2c(O)c1-c1c(C)cc2c(C(C)C)c(O)c(O)c(C=O)c2c1O | – | – | – | inactive | inactive | – | – | – | – | –
OC(CN1CCC(Cc2ccc(F)cc2)CC1)c1ccc(Cl)cc1 (stereo not drawn) | – | inactive | inactive | inactive | inactive | inactive | 2.94 µM (active) | inactive | – | 3.29 µM (active)
Nc1nc2c(ncn2COCCO)c(=O)[nH]1 | inactive | – | inactive | inactive | inactive | inactive | inactive | inactive | inactive | inactive
C[C@]12CCC(=O)C=C1CC[C@@H]1[C@@H]2[C@@H](O)C[C@@]2(C)[C@H]1CC[C@]2(O)C(=O)CO | inactive | inactive | inactive | inactive | inactive | inactive | – | – | – | –
CN1CCN(CCCN2c3ccccc3Sc3ccc(C(F)(F)F)cc32)CC1 | – | inactive | inactive | inactive | inactive | inactive | – | – | – | 9.28 µM (active)
O=C1CCc2cc(OCCCCc3nnnn3C3CCCCC3)ccc2N1 | inactive | inactive | inactive | inactive | inactive | – | inactive | – | inactive | inactive
Nc1nc2ccc(OC(F)(F)F)cc2s1 | inactive | inactive | inactive | inactive | inactive | inactive | – | – | – | –
Oc1ccc(C2CNCCc3c2cc(O)c(O)c3Cl)cc1 (stereo not drawn) | inactive | inactive | – | inactive | inactive | – | – | inactive | inactive | –
O=c1n(CCCN2CCN(c3cccc(Cl)c3)CC2)nc2ccccn12 | inactive | inactive | inactive | inactive | inactive | – | inactive | – | inactive | inactive
Cc1cccc(-c2[nH]c(C(C)(C)C)nc2-c2ccc3nccnc3c2)n1 | – | inactive | inactive | inactive | inactive | – | – | inactive | – | –
CCOC(=O)C1=C[C@]2(CC)CCCN3CCc4c(n1c1ccccc41)[C@@H]32 | inactive | inactive | inactive | inactive | inactive | inactive | – | – | inactive | –
C1COC(NC(C2CC2)C2CC2)=N1 | inactive | inactive | inactive | inactive | inactive | inactive | – | inactive | – | inactive
CCOC(=O)N1CCC(=C2c3ccc(Cl)cc3CCc3cccnc32)CC1 | – | inactive | inactive | inactive | inactive | – | – | – | – | –
CC(C)NCC(O)COc1ccc(COCCOC(C)C)cc1 (stereo not drawn) | inactive | inactive | inactive | inactive | – | inactive | inactive | inactive | inactive | inactive
NNCCc1ccccc1 | inactive | inactive | inactive | inactive | inactive | – | inactive | – | inactive | inactive
